This is part of a sample that, as a whole, favours compounds with a hit. Of some 79,000 tested, about 15% had one in any assay. Activity calls are given as the source filed them. No stated cut-off is given here; in the data, active means growth inhibition above about 70%; inactive means the rest.
Tests used:
[1] = NCI Yeast Anticancer Drug Screen. Data for the wt1 strain (AID 149);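 further: 0% = growth of vehicle-treated wt1 cultures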; details: S. cerevisiae wt1 strain (SPY 50644) growth inhibition, stronger effect = higher value
Summary of the method: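 Measured: growth of wt1 yeast under compound versus vehicle treatment, reported as inhibition.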

[2] = NCI Yeast Anticancer Drug Screen. Data for the rad50EPP+ strain (AID 151);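 further: 0% = growth of vehicle-treated control cultures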; details: S. cerevisiae rad50 mutant strain, stronger effect = higher value
Summary of the method: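 Exposing the rad50EPP+ strain to each compound, growth was compared with vehicle-only cultures to give inhibition.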

[3] = NCI Yeast Anticancer Drug Screen. Data for the mgt1 strain (AID 153); details: S. cerevisiae mgt1 mutant growth inhibition, stronger effect = higher value
Summary of the method: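 Genetically defined yeast (mgt1) treated with compound; inhibition of growth expressed against vehicle-treated controls.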

[4] = NCI Yeast Anticancer Drug Screen. Data for the rad50 strain (AID 155);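 further: 0% = growth of vehicle-only cultures of the same strain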; details: S. cerevisiae rad50 strain growth inhibition, stronger effect = higher value
Summary of the method: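 Growth of the mutant yeast was measured after compound exposure and referenced to vehicle-treated cultures.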

[5] = NCI Yeast Anticancer Drug Screen. Data for the mec2-1 strain (AID 157); details: S. cerevisiae mec2-1 strain, stronger effect = higher value
Summary of the method: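 Readout is yeast growth inhibition, normalised to vehicle-treated controls, in the mec2-1 strain exposed to compound.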

[6] = NCI Yeast Anticancer Drug Screen. Data for the rad14 strain (AID 159);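 further: 0% = growth of vehicle-treated control cultures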; details: S. cerevisiae rad14 strain growth inhibition, stronger effect = higher value
Summary of the method: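 Here, inhibition of yeast growth was measured after compound exposure, using a strain with a genetic defect in DNA damage repair and vehicle-treated cultures as the reference.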

[7] = NCI Yeast Anticancer Drug Screen. Data for the sgs1 mgt1 strain (AID 161);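 further: 0% = growth of cultures given vehicle only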; details: S. cerevisiae sgs1 mgt1 strain, stronger effect = higher value
Summary of the method: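 This yeast growth screen uses a strain with defined DNA-repair lesions; compound-treated growth is compared with vehicle-treated growth.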

[8] = NCI Yeast Anticancer Drug Screen. Data for the CLN2oe strain (AID 163);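 further: 0% = growth of vehicle-only control cultures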; details: S. cerevisiae CLN2oe strain, stronger effect = higher value
Summary of the method: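 Values reflect how much compound exposure reduced yeast growth, referenced to vehicle-exposed cells. Assay organism is a strain with a defined genetic change affecting cell-cycle control.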

[9] = NCI Yeast Anticancer Drug Screen. Data for the cln2 rad14 strain (AID 165);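 further: 0% = growth equal to vehicle treated cultures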; details: S. cerevisiae cln2 rad14 strain, stronger effect = higher value
Summary of the method: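 Relative to vehicle controls, growth inhibition of compound-treated cln2 rad14 yeast was recorded.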

[10] = NCI Yeast Anticancer Drug Screen. Data for the bub3 strain (AID 167); details: S. cerevisiae bub3 mutant strain, stronger effect = higher value
Summary of the method: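 Whole-cell yeast assay. The mutant strain was incubated with compounds, and growth inhibition was determined by comparison with vehicle-treated cells.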

[11] = NCI Yeast Anticancer Drug Screen. Data for the wt2 strain (AID 169);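 further: 0% = growth of vehicle-treated yeast cultures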; details: S. cerevisiae wt2 strain growth inhibition, stronger effect = higher value
Summary of the method: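 Values express reduction in yeast growth under compound treatment, referenced to vehicle-treated cells.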

[12] = NCI Yeast Anticancer Drug Screen. Data for the mlh1 strain (AID 171);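 further: 0% = growth of vehicle-treated control cultures of the same strain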; details: S. cerevisiae mlh1 strain growth inhibition, stronger effect = higher value
Summary of the method: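 Steps: expose the defined-mutant yeast strain to compound; expose a parallel culture to vehicle; measure growth; express compound effect as inhibition relative to the vehicle culture.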

[13] = NCI Yeast Anticancer Drug Screen. Data for the sgs1 strain (AID 173);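 further: 0% = growth of vehicle-only control cultures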; details: S. cerevisiae sgs1 mutant, stronger effect = higher value
Summary of the method: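 Treat defined-mutant yeast with compound; measure growth; calculate inhibition relative to vehicle-treated cells.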

[14] = NCI Yeast Anticancer Drug Screen. Data for the mlh1 rad18 strain (AID 175); details: S. cerevisiae mlh1 rad18 strain growth inhibition, stronger effect = higher value
Summary of the method: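 Test agents were incubated with a yeast strain of defined genotype (DNA damage repair defect). Inhibition of growth was derived by comparison with vehicle-exposed cultures.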

[15] = NCI Yeast Anticancer Drug Screen. Data for the rad52 strain (AID 147);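 further: 0% = growth of vehicle-treated control cultures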; details: S. cerevisiae rad52 mutant growth inhibition, stronger effect = higher value
Summary of the method: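 Screen used a yeast mutant impaired in DNA repair. After compound exposure, growth was measured. Values reflect inhibition compared with vehicle-treated cells.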

[16] = NCI Yeast Anticancer Drug Screen. Data for the rad18 strain (AID 177); details: S. cerevisiae rad18 mutant growth inhibition, stronger effect = higher value
Summary of the method: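 A genetically defined yeast mutant impaired in DNA damage repair was treated with test compounds, then its growth was measured against cultures receiving vehicle alone.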

[17] = at 5.0 µM (retest, dose inferred, filed as 0.5)
[18] = at 50.0 µM (retest, dose inferred, filed as 5.0)

Measured: growth inhibition

O=S(=O)(Oc1c(Cl)cc(Cl)cc1Cl)c1ccccc1
inactive: [1]; at 1.2 µM -4% | [1]; at 3.7 µM -7% | [1]; at 11.0 µM -9% | [1]; at 33.0 µM -11% | [1]; at 100.0 µM -5% | [2]; at 1.2 µM 8% | [2]; at 3.7 µM 23% | [2]; at 11.0 µM 37% | [3]; at 1.2 µM -3% | [3]; at 3.7 µM -5% | [3]; at 11.0 µM -2% | [3]; at 33.0 µM 9% | [3]; at 100.0 µM 30% | [4]; at 1.2 µM 0% | [4]; at 3.7 µM 3% | [4]; [17] 8% | [4]; at 11.0 µM 10% | [4]; at 33.0 µM 14% | [4]; [18] 12% | [4]; at 50.0 µM 10.2% | [4]; at 100.0 µM 14% | [5]; at 1.2 µM -4% | [5]; at 3.7 µM -1% | [5]; [17] -9% | [5]; at 11.0 µM 1% | [5]; at 33.0 µM 4% | [5]; [18] 20% | [5]; at 50.0 µM 40.5% | [5]; at 100.0 µM 13% | [6]; at 1.2 µM 0% | [6]; at 3.7 µM 0% | [6]; at 11.0 µM 8% | [6]; at 33.0 µM 11% | [6]; at 100.0 µM 12% | [7]; [17] 2% | [7]; [18] 47% | [7]; at 50.0 µM 66.3% | [8]; at 1.2 µM -1% | [8]; at 3.7 µM -4% | [8]; at 11.0 µM -14% | [8]; at 33.0 µM -14% | [8]; at 100.0 µM -8% | [9]; [17] -18% | [9]; [18] 20% | [9]; at 50.0 µM -33.5% | [10]; at 1.2 µM -1% | [10]; at 3.7 µM -4% | [10]; [17] 0% | [10]; at 11.0 µM -2% | [10]; at 33.0 µM 0% | [10]; [18] -8% | [10]; at 50.0 µM 55.4% | [10]; at 100.0 µM 14% | [11]; at 1.2 µM -1% | [11]; at 3.7 µM -4% | [11]; at 11.0 µM -7% | [11]; at 33.0 µM -2% | [11]; at 100.0 µM 10% | [12]; at 1.2 µM -1% | [12]; at 3.7 µM -2% | [12]; at 11.0 µM -10% | [12]; at 33.0 µM 13% | [12]; at 100.0 µM 28% | [13]; at 1.2 µM -3% | [13]; at 3.7 µM -1% | [13]; at 11.0 µM 11% | [13]; at 33.0 µM 22% | [13]; at 100.0 µM 11% | [14]; [17] -7% | [14]; [18] 56% | [14]; at 50.0 µM 63.6%
active: [2]; at 33.0 µM 71% | [2]; at 100.0 µM 89%

COc1cc(C(C)(C)C)cc(OC)c1C(O)(c1c(OC)cc(C(C)(C)C)cc1OC)c1c(OC)cc(C(C)(C)C)cc1OC
active: [15]; at 11.0 µM 88% | [15]; at 33.0 µM 92% | [15]; at 100.0 µM 84% | [1]; at 11.0 µM 93% | [1]; at 33.0 µM 94% | [1]; at 100.0 µM 91% | [2]; at 11.0 µM 87% | [2]; at 33.0 µM 92% | [2]; at 100.0 µM 83% | [4]; at 11.0 µM 92% | [4]; at 33.0 µM 93% | [4]; [18] 94% | [4]; at 50.0 µM 78% | [4]; at 100.0 µM 88% | [5]; [17] 81% | [5]; at 11.0 µM 90% | [5]; at 33.0 µM 94% | [5]; [18] 96% | [5]; at 50.0 µM 79.7% | [5]; at 100.0 µM 90% | [6]; at 11.0 µM 88% | [6]; at 33.0 µM 91% | [6]; at 100.0 µM 86% | [8]; at 11.0 µM 87% | [8]; at 33.0 µM 93% | [8]; at 100.0 µM 89% | [9]; [18] 96% | [9]; at 50.0 µM 77.3% | [10]; [17] 76% | [10]; at 11.0 µM 92% | [10]; at 33.0 µM 94% | [10]; [18] 96% | [10]; at 50.0 µM 75.8% | [10]; at 100.0 µM 85% | [13]; at 11.0 µM 95% | [13]; at 33.0 µM 95% | [13]; at 100.0 µM 89% | [14]; [18] 93% | [14]; at 50.0 µM 76.1% | [16]; at 11.0 µM 93% | [16]; at 33.0 µM 94% | [16]; at 100.0 µM 87%
inactive: [15]; at 1.2 µM -10% | [15]; at 3.7 µM 33% | [1]; at 1.2 µM 4% | [1]; at 3.7 µM 42% | [2]; at 1.2 µM -1% | [2]; at 3.7 µM 14% | [4]; at 1.2 µM 25% | [4]; at 3.7 µM 30% | [4]; [17] 33% | [5]; at 1.2 µM -22% | [5]; at 3.7 µM 32% | [6]; at 1.2 µM -24% | [6]; at 3.7 µM -28% | [8]; at 1.2 µM 31% | [8]; at 3.7 µM 45% | [9]; [17] 47% | [10]; at 1.2 µM -25% | [10]; at 3.7 µM 44% | [13]; at 1.2 µM -3% | [13]; at 3.7 µM 4% | [14]; [17] 15% | [16]; at 1.2 µM -4% | [16]; at 3.7 µM 10%

Reference: PubChem BioAssay (NCI)
